Among the data in ChEMBL document CHEMBL2218924, “A broad activity screen in support of a chemogenomic map for kinase signalling research and drug discovery” (Biochem J, 2013) are residual activity values, retold here.

Experiment [1] deals with Protein kinase C delta type (Homo sapiens) (UniProt Q05655). The note with it: at 10 µM.
In experiment [2] the target is T1, Protein kinase C epsilon type (Homo sapiens) (UniProt Q02156).
T1 sequence (whole entry): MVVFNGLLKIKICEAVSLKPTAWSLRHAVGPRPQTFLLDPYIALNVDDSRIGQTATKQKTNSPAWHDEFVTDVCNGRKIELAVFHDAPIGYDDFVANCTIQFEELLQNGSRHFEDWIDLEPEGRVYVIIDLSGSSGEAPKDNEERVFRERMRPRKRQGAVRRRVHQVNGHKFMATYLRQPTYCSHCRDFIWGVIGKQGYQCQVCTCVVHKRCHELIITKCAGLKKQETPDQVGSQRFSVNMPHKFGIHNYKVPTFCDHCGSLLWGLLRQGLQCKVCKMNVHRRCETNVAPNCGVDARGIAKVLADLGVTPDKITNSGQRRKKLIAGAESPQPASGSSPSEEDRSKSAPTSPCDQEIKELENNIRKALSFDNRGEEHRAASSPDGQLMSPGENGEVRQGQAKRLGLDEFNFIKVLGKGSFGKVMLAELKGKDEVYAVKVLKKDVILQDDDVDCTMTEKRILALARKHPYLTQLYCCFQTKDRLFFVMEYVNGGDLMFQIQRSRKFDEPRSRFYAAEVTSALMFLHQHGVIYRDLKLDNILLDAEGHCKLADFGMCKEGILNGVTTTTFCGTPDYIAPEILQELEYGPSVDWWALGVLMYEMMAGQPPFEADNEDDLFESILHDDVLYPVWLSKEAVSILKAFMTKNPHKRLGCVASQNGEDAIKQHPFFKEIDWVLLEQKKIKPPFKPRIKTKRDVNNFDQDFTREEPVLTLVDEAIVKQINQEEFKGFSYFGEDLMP
The settings on record: at 1 µM.

Experiment [3] deals with T1, Protein kinase C epsilon type (Homo sapiens). The settings on record: at 10 µM.

Sequence of Protein kinase C delta type (Homo sapiens) (Q05655 whole entry, looked up): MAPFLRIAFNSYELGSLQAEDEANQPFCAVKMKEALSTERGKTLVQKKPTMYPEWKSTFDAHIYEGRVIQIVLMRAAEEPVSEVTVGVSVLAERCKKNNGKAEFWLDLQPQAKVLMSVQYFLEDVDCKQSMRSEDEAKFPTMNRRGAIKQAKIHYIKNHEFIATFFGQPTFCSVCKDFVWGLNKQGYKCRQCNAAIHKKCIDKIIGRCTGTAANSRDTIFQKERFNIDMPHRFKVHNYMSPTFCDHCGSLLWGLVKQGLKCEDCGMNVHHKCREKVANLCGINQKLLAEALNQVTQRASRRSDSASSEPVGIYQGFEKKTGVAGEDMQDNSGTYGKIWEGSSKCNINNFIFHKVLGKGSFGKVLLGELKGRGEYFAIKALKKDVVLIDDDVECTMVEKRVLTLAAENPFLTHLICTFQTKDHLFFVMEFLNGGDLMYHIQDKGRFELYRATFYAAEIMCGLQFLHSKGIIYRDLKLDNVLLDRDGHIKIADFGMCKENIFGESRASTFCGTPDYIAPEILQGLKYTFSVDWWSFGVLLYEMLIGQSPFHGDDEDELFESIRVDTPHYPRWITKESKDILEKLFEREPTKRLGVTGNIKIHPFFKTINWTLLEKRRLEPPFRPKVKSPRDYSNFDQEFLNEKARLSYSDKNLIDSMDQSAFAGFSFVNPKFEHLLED

As for `COC(=O)[C@@]1(O)C[C@H]2O[C@]1(C)n1c3ccccc3c3c4c(c5c6ccccc6n2c5c31)C(=O)NC4`, the residual activity (in general, the signal under treatment as a percentage of the control signal) in experiment [1] came to 3%; in experiment [2], 51%; in experiment [3], 10%.

For `c1cc(-c2cnn3cc(-c4ccc(OCCN5CCCCC5)cc4)cnc23)ccn1`, in experiment [3], the residual activity was 103%.

Consider `CCn1cnc2c(Nc3cccc(Cl)c3)nc(N[C@@H]3CCCC[C@@H]3N)nc21`, for which the results for the residual activity in experiment [1], in experiment [2] and in experiment [3] were 59%, 100% and 80%, respectively.

With `CCc1nc(-c2ccc(OC)cc2)[nH]c1-c1ccncc1`, the residual activity in experiment [1] worked out at 105%; in experiment [2], 104%; in experiment [3], 109%.

For `O=c1[nH]c2ccccc2n1C1CCN(Cc2ccc(-c3nc4cc5[nH]cnc5cc4nc3-c3ccccc3)cc2)CC1`, the residual activity in experiment [1] was 111%; in experiment [2] it was 87%; in experiment [3], 100%.

For the molecule `COc1cc2ncnc(Nc3ccc(OCc4ccccc4)cc3)c2cc1OC`, the values for the residual activity in experiment [1], in experiment [2] and in experiment [3] were 106%, 104% and 119%, respectively.

With `O=[N+]([O-])/C=C/c1ccc2c(c1)OCO2`, the results for the residual activity in experiment [1], in experiment [2] and in experiment [3] were 95%, 81% and 81%, respectively.

As for `COc1ccc2c(c1)/C(=C/c1cnc[nH]1)C(=O)N2`, the residual activity was 61% in experiment [1] and 80% in experiment [3].

On to `O=C1Nc2ccc3ncsc3c2/C1=C/c1c[nH]cn1`, for which the residual activity in experiment [1] is 5%; in experiment [2], 27%; in experiment [3], 9%.

With `C[S+]([O-])c1ccc(-c2nc(-c3ccc(F)cc3)c(-c3ccncc3)[nH]2)cc1` (centres undefined), the residual activity in experiment [1] turned out to be 105%; in experiment [2], 125%; in experiment [3], 105%.

For the molecule `COc1cc(OC)c(/C=C2\C(=O)Nc3ccccc32)c(OC)c1`, the residual activity was found to be 95% in experiment [2] and 107% in experiment [3].

As for `COc1ccc2c(c[n+](C)c3c4cc5c(cc4ccc23)OCO5)c1OC`, the residual activity in experiment [2] worked out at 88%; in experiment [3] it was 78%.

Regarding `CC(C)[C@H](CO)Nc1nc(Nc2cccc(Cl)c2)c2ncn(C(C)C)c2n1`, in experiment [3], the residual activity was 92%.

As to `CC(C)(C)c1cc(C=C(C#N)C#N)cc(Br)c1O`, the residual activity in experiment [1] stood at 97%; in experiment [2], 108%.
